From the antibiotic and cytotoxicity screens of Wong et al. (2023)
In all, about 39,000 compounds went through this assay and about 1,500 (3.8%) were called active. What follows is part of a selection rich in actives, with near analogues and random picks from the rest.

The compounds below were run on HSkMC (human skeletal muscle cells) (assay: cytotoxicity call (relative viability < 0.9)). Settings: 10 µM.

Structure (SMILES)	cytotoxicity call
Cc1ccccc1S(=O)(=O)N1C[C@@H](O)COC[C@H]2O[C@H](CC(=O)N3CCOCC3)CC[C@@H]21	inactive
C[C@@H]1CN([C@@H](C)CO)C(=O)c2cccc(NC(=O)Nc3ccc(C(F)(F)F)cc3)c2O[C@H]1CN(C)Cc1ccc(C(F)(F)F)cc1	inactive
C[C@@H]1CN([C@@H](C)CO)C(=O)Cc2cc(NC(=O)Nc3cccc4ccccc34)ccc2O[C@@H]1CN(C)Cc1ccc2c(c1)OCO2	inactive
C[C@H](O)C#Cc1cnc2c(c1)C(=O)N([C@H](C)CO)C[C@@H](C)[C@@H](CN(C)C(=O)CN1CCOCC1)O2	inactive
CC(C)NC(=O)N(C)C[C@H]1Oc2ccc(NC(=O)CCN3CCOCC3)cc2CC(=O)N([C@@H](C)CO)C[C@@H]1C	inactive
C[C@H](CO)N1C[C@H](C)[C@@H](CN(C)S(=O)(=O)c2ccccc2F)Oc2ncc(C#Cc3ccccc3F)cc2C1=O	active
C[C@H](CO)N1C[C@H](C)[C@@H](CN(C)S(C)(=O)=O)Oc2ccc(NC(=O)Nc3ccc(C(F)(F)F)cc3)cc2CC1=O	inactive
O=C(Nc1ccc(-c2nc3ccc(NC(=O)c4ccc(NC(=O)c5cccc6ccccc56)cc4)cc3[nH]2)cc1)c1ccc(NC(=O)c2cccc3ccccc23)cc1	inactive
C[C@@H]1CCCCO[C@H](CN(C)Cc2ccc(C(F)(F)F)cc2)[C@H](C)CN([C@@H](C)CO)C(=O)c2cc(NC(=O)NC3CCCCC3)ccc2O1	active
C[C@@H]1CN([C@@H](C)CO)C(=O)c2cc(NC(=O)NC3CCCCC3)ccc2O[C@@H](C)CCCCO[C@@H]1CN(C)Cc1ccccc1	inactive
C[C@@H]1CN([C@@H](C)CO)C(=O)Cc2cc(NS(=O)(=O)c3ccccc3)ccc2O[C@@H]1CN(C)Cc1ccncc1	inactive
C[C@@H]1CN([C@H](C)CO)C(=O)c2cc(NS(=O)(=O)c3ccc(Cl)cc3)ccc2O[C@@H]1CN(C)Cc1ccc(Oc2ccccc2)cc1	active
NC(=O)N1C(=O)[C@H]2[C@H](C1=O)[C@H]1C=C(CCCO)[C@@H]2[C@H](c2ccc(CN3CCCC3)cc2)N1Cc1sc2ccccc2c1Cl	inactive
Cc1ccc(S(=O)(=O)Nc2ccc3c(c2)C(=O)N([C@H](C)CO)C[C@@H](C)[C@H](CN(C)Cc2ccc(C(F)(F)F)cc2)O3)cc1	active
CC(C)(C)c1cc(NC(=O)Nc2ccc(Oc3ccnc4nc(O)cnc34)cc2F)n(-c2ccccc2)n1	active
CN1CCN(C(=O)C[C@@H]2C=C[C@H](NS(=O)(=O)c3cccc(F)c3)[C@H](CO)O2)CC1	inactive
COc1ccc(-c2cnc3c(c2)C(=O)N([C@H](C)CO)C[C@@H](C)[C@H](CN(C)C(=O)Cc2ccncc2)O3)cc1	inactive
CC(C)(C)S(=O)N1Cc2cc(C(=O)NCc3ccc4c(c3)OCO4)nc(-c3cccc(C#CCC4CCCC4)c3)c2[C@H]1CCO (stereo partly specified)	inactive
O=C(C[C@@H]1CC[C@@H]2[C@H](COC[C@@H](O)CN2C(=O)Nc2ccc(F)cc2)O1)NCCCN1CCOCC1	inactive
COc1ccc(S(=O)(=O)N[C@H]2C=C[C@@H](CC(=O)N3CCN(c4ccccc4)CC3)O[C@@H]2CO)cc1	inactive
C[C@H]1CN([C@@H](C)CO)C(=O)Cc2cc(NS(=O)(=O)c3ccc(F)cc3)ccc2O[C@H]1CN(C)Cc1ccc(-c2ccccc2)cc1	active
C[C@H]1CN([C@@H](C)CO)C(=O)c2cccc(NC(=O)Nc3ccc4c(c3)OCO4)c2O[C@@H]1CN(C)Cc1ccc(-c2ccccc2)cc1	inactive
COc1ccc(S(=O)(=O)N2C[C@H](O)COC[C@@H]3O[C@@H](CC(=O)NCCCN(C)C)CC[C@H]32)cc1	inactive
C=CC[C@@H](CC(=O)N(CCO)Cc1ccccc1)C(=O)N[C@H](COC(=O)[C@@H](CC=C)Cc1ccc(F)cc1)Cc1c[nH]c2ccccc12	active

Structure (SMILES)	cytotoxicity call
O=C(NCCN1CCCC1)[C@H]1[C@H](CO)[C@H]2Cn3c(cccc3=O)[C@H]2N1C(=O)c1ccccc1	inactive
C[C@H](CO)N1C[C@H](C)[C@H](CN(C)CC2CCOCC2)Oc2ncc(C#Cc3cccc(F)c3)cc2C1=O	inactive
COc1ccc(S(=O)(=O)N(C)C[C@H]2Oc3ccc(NC(=O)Nc4cccc5ccccc45)cc3C(=O)N([C@@H](C)CO)C[C@@H]2C)cc1	inactive
C[C@@H]1CN([C@H](C)CO)C(=O)Cc2cc(NC(=O)Cc3cn(C)c4ccccc34)ccc2O[C@H]1CN(C)Cc1ccc(Cl)c(Cl)c1	active
C[C@H]1CN([C@@H](C)CO)C(=O)c2c(c3ccccc3n2C)-c2ccccc2CO[C@@H]1CN(C)C(=O)Nc1cccc(C(F)(F)F)c1	inactive
C[C@@H]1CN([C@@H](C)CO)C(=O)c2cc(NC(=O)Nc3ccc(F)cc3)ccc2O[C@@H](C)CCCCO[C@@H]1CN(C)S(=O)(=O)c1ccccc1	inactive
Cc1ccc2[nH]c(=O)c(C3=NN(C(=O)CCC(=O)O)[C@H](c4ccc(Br)cc4)C3)c(-c3ccccc3)c2c1	inactive
C[C@H](CO)N1C[C@H](C)[C@@H](CN(C)Cc2ccc(-c3ccccc3)cc2)Oc2ccc(NS(=O)(=O)c3ccccc3)cc2CC1=O	inactive
COc1cc2nc(N3CCN(C(=O)c4ccco4)CC3)nc(N)c2cc1OC.Cl	inactive
COc1cccc(S(=O)(=O)N2C[C@H](O)COC[C@@H]3O[C@@H](CC(=O)NCCCN4CCOCC4)CC[C@H]32)c1	inactive
C[C@@H]1CCCCO[C@@H](CN(C)Cc2ccc3c(c2)OCO3)[C@H](C)CN([C@@H](C)CO)C(=O)c2cc(NC(=O)Nc3cccc4ccccc34)ccc2O1	inactive
Cc1nnc(SCC2=C(C(=O)O)N3C(=O)[C@@H](NC(=O)Cn4cnnn4)[C@H]3SC2)s1	inactive
CCC(C)(C)c1ccc(CC(C)CN2CC(C)OC(C)C2)cc1.Cl (stereo unspecified)	inactive
C[C@H]1CN([C@@H](C)CO)C(=O)c2cc(-c3cccnc3)cnc2O[C@@H]1CN(C)Cc1ccc(-c2ccccc2)cc1	inactive
C[C@@H]1CN([C@H](C)CO)C(=O)c2cc(NC(=O)Nc3ccc(C(F)(F)F)cc3)ccc2O[C@H]1CN(C)C(=O)Nc1cccc2ccccc12	inactive
COc1cccc(C#Cc2ccc([C@@H]3[C@H]4CN(S(=O)(=O)c5ccccc5C)CC(=O)N4[C@H]3CO)cc2)c1	inactive
COc1ccc(S(=O)(=O)N(C)C[C@@H]2Oc3ccc(NC(=O)Nc4cccc5ccccc45)cc3C(=O)N([C@@H](C)CO)C[C@H]2C)cc1	active
C[C@H](CO)N1C[C@H](C)[C@H](CN(C)C(=O)NC2CCCCC2)Oc2ccc(NS(=O)(=O)c3cn(C)cn3)cc2CC1=O	inactive
CCOC(=O)[C@H]1C/C=C/C[C@H](C(=O)OCC)C(=O)O[C@H]2[C@@H](OC)O[C@H](CO)[C@@H](OC(=O)c3ccc(Br)cc3)[C@@H]2OC1=O	inactive
O=C(Cc1ccncc1)NCC[C@H]1CC[C@H](NC(=O)C2CCOCC2)[C@H](CO)O1	inactive
C[C@@H]1CN([C@@H](C)CO)C(=O)c2cccc(NS(=O)(=O)c3cn(C)cn3)c2O[C@@H]1CN(C)C(=O)NC1CCCCC1	inactive
C[C@@H]1CN([C@@H](C)CO)C(=O)c2cc(NC(=O)Nc3cccc4ccccc34)ccc2O[C@@H](C)CCCCO[C@@H]1CN(C)Cc1ccccc1	active
Cc1noc(C)c1NC(=O)Nc1ccc2c(c1)CC(=O)N([C@@H](C)CO)C[C@H](C)[C@H](CN(C)S(=O)(=O)c1c(C)noc1C)O2	inactive
CCOc1ccc2nc(C34CC5CC(CC(C5)C3)C4)ccc2c1	inactive

Structure (SMILES)	cytotoxicity call
CCCN(C)C[C@@H]1OCCCC[C@@H](C)Oc2ccc(NC(=O)Nc3ccc(C(F)(F)F)cc3)cc2C(=O)N([C@H](C)CO)C[C@@H]1C	inactive
O=C(O)C[C@@H]1CC[C@H]2[C@@H](COC[C@H](O)CN2S(=O)(=O)c2ccc(F)cc2)O1	inactive
CO/N=C(\C(=O)N[C@@H]1C(=O)N2C(C(=O)O)=C(C)CS[C@H]12)c1csc(N)n1	inactive
C=CCC[C@@H](Cc1ccc(F)cc1)C(=O)OC[C@H]1CCCN1C(=O)[C@H](CC=C)CC(=O)N(CCO)Cc1ccccc1	inactive
C[C@@H]1CN([C@H](C)CO)C(=O)c2cccc(NC(=O)C3CCOCC3)c2O[C@@H]1CN(C)C(=O)NC1CCCCC1	inactive
COC(=O)C=Cc1cc(OC)c(OC)c(OC)c1	inactive
C[C@H](CO)N1C[C@H](C)[C@H](CN(C)S(=O)(=O)c2cccs2)Oc2c(NS(=O)(=O)c3cn(C)cn3)cccc2C1=O	inactive
C[C@@H]1CN([C@H](C)CO)C(=O)Cc2cc(NS(=O)(=O)c3ccc(F)cc3)ccc2O[C@@H]1CN(C)Cc1ccc(-c2ccccc2)cc1	active
C[C@H]1CN([C@@H](C)CO)C(=O)Cc2cc(NC(=O)Nc3ccc(F)cc3)ccc2O[C@@H]1CN(C)Cc1ccc(Cl)c(Cl)c1	active
COc1ccc(CN(C)C[C@H]2Oc3c(NC(=O)Nc4ccc(C(F)(F)F)cc4)cccc3C(=O)N([C@H](C)CO)C[C@H]2C)cc1	inactive
CC(C)NC(=O)N(C)C[C@@H]1OCCCC[C@@H](C)Oc2ccc(NC(=O)Nc3ccc(C(F)(F)F)cc3)cc2C(=O)N([C@@H](C)CO)C[C@@H]1C	inactive
C[C@@H]1CN([C@@H](C)CO)S(=O)(=O)c2ccc(C#C[C@@H](C)O)cc2O[C@H]1CN(C)C(=O)C1CCCCC1	inactive
C[C@@H]1CN([C@H](C)CO)C(=O)c2cc(NC(=O)C3CC3)ccc2O[C@H]1CN(C)S(=O)(=O)c1cccs1	inactive
C[C@@H]1CN([C@@H](C)CO)C(=O)c2cccc(NS(=O)(=O)c3ccc(Cl)cc3)c2O[C@@H]1CN(C)C(=O)Nc1ccc(C(F)(F)F)cc1	active
COc1ccc(CN(C)C[C@H]2OCCCC[C@H](C)Oc3ccc(NC(=O)Nc4cccc5ccccc45)cc3C(=O)N([C@H](C)CO)C[C@@H]2C)cc1	inactive
C[C@@H]1CN([C@@H](C)CO)C(=O)c2cc(NC(=O)Nc3ccc(C(F)(F)F)cc3)ccc2O[C@H]1CN(C)Cc1ccc(C(=O)Nc2ccccc2N)cc1	inactive
COc1ccc2c3c(n(c2c1)C)[C@@H](CO)N(C[C@]13CN(C1)C(=O)c1ccncc1)C(=O)C1CCOCC1	inactive
C[C@@H]1CN([C@H](C)CO[Si](C)(C)C(C)(C)C)C(=O)c2cc(NC(=O)C3CCCCC3)ccc2O[C@H]1CN(C)C(=O)c1ccc(Cl)cc1	inactive
COc1ccc(NC(=O)N(C)C[C@@H]2Oc3ccc(NS(=O)(=O)c4c(C)noc4C)cc3CC(=O)N([C@@H](C)CO)C[C@H]2C)cc1	inactive
C[C@@H]1CN([C@H](C)CO)C(=O)c2cc(NC(=O)Nc3ccc4c(c3)OCO4)ccc2O[C@@H]1CN(C)Cc1ccc(Oc2ccccc2)cc1	active
C[C@@H]1CCCCO[C@@H](CN(C)C(=O)Nc2cccc3ccccc23)[C@H](C)CN([C@H](C)CO)C(=O)c2cc(NS(=O)(=O)c3ccc(F)cc3)ccc2O1	active
CCN(CCO)C(=O)C1CN(C(C)=O)C1	inactive
C[C@H](CO)N1C[C@H](C)[C@H](CN(C)Cc2ccc(Cl)c(Cl)c2)Oc2ccc(NC(=O)Cc3cn(C)c4ccccc34)cc2C1=O	active
